Compound activity from PubChem BioAssay.
TSHR antagonist = Antagonists of the Thyroid Stimulating Hormone Receptor: HTS campaign. Thyrotropin receptor (Homo sapiens), P16473. TSHR-expressing cells, TSH-stimulated cAMP HTRF, 2 h; active compounds read low. activity change, negative = inhibition, % at 11.5 µM. 330,000 tested, 0.2% active. AID 504810, 2011;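 active = activity change below a set negative limit, meaning inhibition stronger than a set level, cut at about -70% in these data; inconclusive = activity change between two set negative limits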; note: % is set by controls: 0 for no effect and ±100 for the full control effect
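Cell-based HTRF cAMP assay; TSHR cells + compound, TSH EC80 (4nM final), 2 h, 37 deg C. Lysis with anti-cAMP cryptate and cAMP-d2, 30 min RT, read 665/620 nm.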
S-ASM inh = Inhibitors of Secretory Acid Sphingomyelinase (S-ASM): qHTS; Sphingomyelin phosphodiesterase (Homo sapiens), P17405; placental ASM, HMU-PC fluorogenic substrate, 60 min; Potency, µM (top dose mostly 57.5 µM), for inactives: at the top dose activity change, negative = inhibition, usual class: inhibitors; 340,000 tested, 0.006% active; active = well fitted inhibition curve with a large enough effect; inconclusive = small, poorly fitted or top-dose-only effect; inactive = no such curve, though single readings can be large or run the other way; note: potency is the fitted concentration of half-maximal effect
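Fluorescence read-out (Ex 386 nm, Em 447 nm) after stopping the reaction at pH 10. Enzyme: ASM from human placenta; substrate HMU-PC0, 9 uM final; 60 min, 37 °C. Compound preincubation 10 min, ambient temperature.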
Six1-Eya2 inh = qHTS Assay for Inhibitors of the Six1/Eya2 Interaction | Homeobox protein SIX1 (Homo sapiens) + Protein phosphatase EYA2 (Homo sapiens), … | AlphaScreen GST-Six1/His-Eya2 binding, biochemical; active compounds read low | activity change, % (no concentration beside the values) | 360,000 tested, 0.56% active; note: % is set by controls: 0 for no effect and ±100 for the full control effect
Target sequence (O00167 whole entry, looked up): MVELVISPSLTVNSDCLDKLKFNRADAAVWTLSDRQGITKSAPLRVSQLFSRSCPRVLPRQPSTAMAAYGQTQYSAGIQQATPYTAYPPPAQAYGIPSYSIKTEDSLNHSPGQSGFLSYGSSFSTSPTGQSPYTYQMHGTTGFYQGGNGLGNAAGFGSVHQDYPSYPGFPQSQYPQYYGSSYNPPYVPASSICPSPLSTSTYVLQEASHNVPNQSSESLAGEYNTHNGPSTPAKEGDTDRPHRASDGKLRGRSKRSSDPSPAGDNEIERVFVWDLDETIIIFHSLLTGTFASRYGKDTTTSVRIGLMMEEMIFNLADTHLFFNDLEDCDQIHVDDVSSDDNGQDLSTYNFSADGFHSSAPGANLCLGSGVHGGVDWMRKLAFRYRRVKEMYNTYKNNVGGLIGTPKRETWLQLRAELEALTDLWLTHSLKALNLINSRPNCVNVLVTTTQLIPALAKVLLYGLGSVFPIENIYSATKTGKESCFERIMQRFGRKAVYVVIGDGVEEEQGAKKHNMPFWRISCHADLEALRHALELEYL
Target sequence (Q15475 whole entry, looked up): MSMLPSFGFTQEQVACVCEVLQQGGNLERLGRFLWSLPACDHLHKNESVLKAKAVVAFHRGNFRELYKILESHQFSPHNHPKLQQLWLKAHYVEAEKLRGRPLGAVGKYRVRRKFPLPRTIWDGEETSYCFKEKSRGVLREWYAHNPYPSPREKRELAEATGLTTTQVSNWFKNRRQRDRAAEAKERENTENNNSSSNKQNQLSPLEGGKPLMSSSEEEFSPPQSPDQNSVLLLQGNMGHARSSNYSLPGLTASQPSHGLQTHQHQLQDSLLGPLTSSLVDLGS
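AlphaScreen luminescence read after one hour at 37 °C in darkness. Pin-transferred compounds met GST-Six1 and His-Eya2 protein (5X stock 250 nM/500 nM) plus glutathione donor and Ni-chelate acceptor beads (5X, 50 ug/mL).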
BCR signal inh = qHTS Assay to Find Inhibitors of Chronic Active B-Cell Receptor Signaling | 340,000 tested, 0.05% active | Potency, µM (highest dose often 46.1 µM), without a hit: top-dose activity change, negative = inhibition, usual class: inhibitors | ABC-DLBCL IkBa-CBG/CBR reporter, luminescence ratio, 4 h; active = well fitted inhibition curve with a large enough effect in the signal ratio, with a control signal flat, not every such curve was filed as active; inconclusive = small, poorly fitted or top-dose-only effect, or effect the other way, or a change in a side signal; the % refers to the signal ratio;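 note: potency is the fitted concentration of half-maximal effect; plate controls were basal doxycycline-induced cells for no effect and cells given 10 µM MG132 for full effect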
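Compounds up to 46 uM were incubated four hours with TMD8 cells whose green CBG68 luciferase is fused to IkappaBalpha; red CBR luminescence normalised the signal, and concentration-effect curves were fitted to fusion, red and ratio data.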
CtBP-E1A inh = qHTS Assay for Inhibitors of the CtBP/E1A Interaction. AlphaScreen GST-E1A/His-CtBP binding, 1536-well; active compounds read low. activity change, % (no concentration beside the values). 340,000 tested, 0.49% active; note: % is set by controls: 0 for no effect and ±100 for the full control effect
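In 5 uL wells, 23 nL compound meets equimolar GST-E1A and His-CtBP (5X stock 125 nM each) for 2 h, 37 °C. Beads (5X, 50 ug/mL) then 1 h, 37 °C, dark.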
* marks the source's active call; other numbers are inactive results; ? = inconclusive; . = no result given. This is a sample that favours compounds with a hit; in the whole collection about 0.85% have one here. Cut-off read from the data, not from the text of the source, unless noted: active = activity change below about -65%; inconclusive = mostly about -30% to -63%; inactive = weaker than that.

SMILES	TSHR antagonist	S-ASM inh	Six1-Eya2 inh	BCR signal inh	CtBP-E1A inh
Cc1ccc(CN2CCN(/N=C/c3ccc(C(=O)O)cc3)CC2)cc1	-9	3%	7	-2%	-1
COc1cc(NC(=O)c2cccs2)c(OC)cc1NC(=O)CCC(=O)Nc1ccc2ncccc2c1	-3	4%	-69*	10%	.
Cc1nc2c(-c3ccccc3)c(C)[nH]n2c(=O)c1Cc1ccccc1	-10	-7%	?	2%	.
Oc1ccc(/C=N/Nc2ccc(Cl)nn2)c(O)c1O	6	-2%	-95*	?	.
O=[N+]([O-])c1ccc(C[n+]2cccc3ccccc32)cc1	6	-4%	0	-5%	-2
CCCNc1c(NS(=O)(=O)c2ccc(Br)cc2)c(=O)oc2ccccc12	-147*	2%	2	12%	7
CC(C)(C)c1ccc(C(=O)NNc2ncnc3c2cnn3-c2ccc(Cl)cc2)cc1	.	.	.	7%	.
CCc1sc(Nc2ccc(C)cc2Br)nc1-c1cc2cccc(OC)c2oc1=O	.	.	.	-10%	.
CCOC(=O)c1cnc(-n2[nH]c(C)c(Cc3ccccc3)c2=O)[nH]c1=O	-2	3%	-82*	-8%	-92*
Cc1cc2c(cc(C(=O)OCC(=O)NCc3cccs3)n2C(C)C)o1	1	-8%	-20	8.2µM*	8
Oc1ccc(-c2nc3cnccn3c2Nc2ccc3c(c2)OCCO3)cc1	5	-3%	-12	18µM*	1
O=C1C(Cl)=C(NCCc2ccccc2)C(=O)c2ccccc21	.	-12%	-76*	.	-79*
O=C(NCCO)c1cc2cc(Cl)cc(Cl)c2oc1=O	-7	2%	-3	1%	1
O=C1C(Cl)=C(Nc2ccccc2)C(=O)c2ccccc21	-3	4%	-3	4%	-9
CC(N)c1csc(Nc2ccc(C(=O)NCCCO)cn2)n1 (stereo not drawn)	.	.	-69*	.	-83*
Cc1ccc2c(Cl)cc(Cl)c(O)c2n1	.	-7%	?	.	-65*
CC(=O)c1cc(-c2ccc(F)cc2)n(CC(=O)NCc2ccc(C)cc2)c1C	.	.	.	6%	.
CCc1nc2ccc(C(=O)NCCc3ccc(OC)cc3OC)cc2nc1CC	.	.	.	-4%	.
NC(=S)NN=C1c2cc(Cl)ccc2-c2c1cc(Cl)cc2[N+](=O)[O-]	.	-6%	-28	.	-17
CCc1cnc2c(c1SCCC(C)C)c(=O)n(C)c(=O)n2C	.	.	.	1%	.
CCOc1cccc2sc(NC(=O)CS(=O)(=O)c3ccc(C)cc3)nc12	.	.	.	12%	.
O=C(/C=C\c1ccccc1)Oc1cccc2cccnc12	-8	-4%	-67*	?	.
COc1cc2c(cc1OC)-c1cc(NCc3ccccn3)nc(=O)n1CC2	-10	114%	-78*	6%	?
Cc1cc2c(s1)c1c(n2C)C(=O)N(Cc2ccccc2F)C1	0	.	.	?	.
Oc1ccc2ccccc2c1/C=N/Nc1ccccc1	2	-1%	-2	11%	11
SMILES	TSHR antagonist	S-ASM inh	Six1-Eya2 inh	BCR signal inh	CtBP-E1A inh
Cc1ccc(C(=O)N2CCc3cc(CNC(=O)c4ccccc4F)ccc32)cc1	.	.	.	18%	.
O=C(COc1nsnc1N1CCOCC1)N/N=C/c1ccccc1O	2	105%	-90*	0%	-6
CN1C(=O)c2cccc3c(S(=O)(=O)Nc4ccc(O)c(C(=O)O)c4)ccc1c23	-3	3%	-72*	1%	?
CCCC(=O)OCCNc1cc(Sc2nccn2C)c2nonc2c1[N+](=O)[O-]	-93*	-3%	?	2.9µM*	-1
COc1ccccc1-c1coc2cc(OC(=O)/C=C/c3ccccc3)ccc2c1=O	2	5%	-17	?	-68*
COc1cccc(/C=N/Nc2nn3cnnc3c3ccccc23)c1	-2	-6%	-71*	?	-79*
CC(C)(C)c1ccc(-n2nc(C(N)=O)c(O)cc2=O)cc1	-1	-2%	-10	5%	.
CCOc1ccc(C2C(=O)N(C3CCCCC3)CC(=O)N2Cc2ccccc2OC)cc1OC (stereo not drawn)	.	.	.	-4%	.
CCC(=O)NC(C)c1cc(Cl)c2cccnc2c1O (stereo not drawn)	10	-3%	.	-17%	.
CC(=O)c1cc(-c2ccc(F)cc2)n(CC(=O)NC2CCC(C)CC2)c1C (stereo not drawn)	.	.	.	-4%	.
C[C@H](NC(=O)c1ccccc1)C(=O)Nc1nc(-c2ccccn2)cs1	11	3%	-84*	?	-81*
Cc1cc(NS(=O)(=O)c2ccc(NC(=O)c3cnc(Cl)c(Cl)c3)cc2)nc(C)n1	5	-1%	-91*	3%	.
N#C/C(=C\c1ccc(Oc2ccc(C(F)(F)F)cc2[N+](=O)[O-])cc1)c1nc2ccccc2[nH]1	-71*	13%	-10	16%	-3
COc1ccc(NC(=O)C(C(C)C)N2Cc3ccccc3C2=O)cc1 (stereo not drawn)	.	.	.	0%	.
O=C(Nc1ccc([N+](=O)[O-])cc1Cl)c1cc(Cl)ccc1O	-91*	-3%	0	?	5
Clc1ccc2ccc3cccnc3c2n1	-20	0%	-9	-2%	.
CCCCC(=O)N1CCc2cc(OC)c(OC)cc2C1COc1ccc(C(=O)OCC)cc1 (stereo not drawn)	.	.	.	0%	.
Cc1cccn2c(Nc3ccccc3)c(-c3ccccn3)nc12	0	0%	-22	-1%	-23
CC(C)(C)c1ccc(-n2nc(C#N)c(Cl)cc2=O)cc1	-80*	2%	-10	?	5
CCN(CC)S(=O)(=O)c1cccc(NC(=O)c2ccc(-n3nc(C)cc3C)cc2)c1	-31	-5%	-6	8%	-70*
CC1=C/C(=C(/c2cc(C)c(O)c(Br)c2)c2ccccc2S(=O)(=O)O)C=C(Br)C1=O	-29	1%	-73*	?	-69*
CS(=O)(=O)c1ncc(Cl)c(C(=O)Nc2ccc(N3CCOCC3)cc2)n1	-8	-1%	-2	?	8
CCOC(=O)/C(C#N)=C/c1ccc(OC(=O)c2ccccn2)cc1	3	6%	-87*	2%	-3
CC1(C)Nc2ccc(O)cc2-c2c1ssc2=S	-2	-10%	?	-3%	-15
CCOC(=O)c1sc2ccccc2c1S(=O)(=O)Nc1ccc(CC)cc1	.	.	.	7%	.
